Laboratory results published in PubChem BioAssay (NCATS).
Inconclusive results are not listed. A call without a number means that no potency is given here. A number with no mark means an inactive call. Active and inactive are the calls of the source. Calls follow the shape of the dose curve; as a rule, active = well fitted curve in the direction sought with a large enough effect; inconclusive = small, poorly fitted or top-dose-only effect, or another doubt; inactive = no such curve, though single readings can be large; an effect the other way counts as inactive or inconclusive.

How the values were obtained:
[1] = qHTS to identify inhibitors of the type 1 interferon - major histocompatibility complex class I in skeletal muscle: primary screen against the NCATS Mechanism Interrogation Plate v5.0 (MIPE) Libary (AID 1347411); also: nearly all actives have a fitted effect of over 65% in size
How it was run: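 Seed engineered human myoblasts (HLA-B HiBit) in medium without dexamethasone containing 4 ng/ml IFN-beta; after 1 hr add compound titrations (top 46 uM final). Incubate 24 hrs at 37 C, lyse 10 min with HiBiT reagent, read luminescence.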

[2] = target: Calcium and integrin-binding protein 1 (Homo sapiens) (UniProt Q99828); test: Primary qHTS for Identification of Calcium Integrin Binding Protein 1 (CIB1) Competitor (AID 1508620);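 also: GST tagged CIB1 binding a fluorescein labelled alphaIIb integrin peptide tracer; top concentration of the series differs between compounds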
How it was run: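 Fluorescence polarization competition: GST-tagged CIB1 (1 uM final) preincubated with compound 15 min at room temperature, then FITC-labelled alphaIIb peptide (100 nM final) added. After 15 min at room temperature, polarization read at Ex 480/Em 540.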

[3] = qHTS to identify inhibitors of the type 1 interferon - major histocompatibility complex class I in skeletal muscle: primary screen against the NCATS Pharmaceutical Collection (AID 1347407);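 also: luminescence of HiBiT knocked into endogenous HLA-B as interferon-induced MHC class I level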
How it was run: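 A qHTS format is used: 8-point, 1:5 compound series with 46 uM top final concentration, applied alongside 4 ng/ml IFN-beta to HLA-B*08:01-HiBiT knock-in myoblasts. Luminescence is measured after 24 h treatment.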

[4] = target: Protein phosphatase 1D (Homo sapiens) (UniProt O15297); test: RapidFire Mass Spectrometry qHTS Assay for Modulators of WT P53-Induced Phosphatase 1 (WIP1) (AID 1347424); also: series mostly up to about 63 µM
How it was run: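 RapidFire MS readout of dephosphorylated VEPPL-S-QETFS product, with 1 uM isotope-labelled peptide standard. Reaction: 10 nM WIP1, 2 uM phosphopeptide substrate, 5 min, room temperature, after 1 h compound preincubation; stopped with 0.5% formic acid.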

[5] = target: Protein phosphatase 1D (Homo sapiens) (UniProt O15297); test: Rhodamine-PBP qHTS Assay for Modulators of WT P53-Induced Phosphatase 1 (WIP1) (AID 1347425)
How it was run: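 Steps: enzyme with Rh-PBP sensor and compounds, room-temperature incubation of 1 hr, baseline read, addition of VEPPL-pS-QETFS (10 uM final), kinetic fluorescence reads at 525/598 nm. Activity equals final minus baseline signal.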

[6] = Primary qHTS for inhibitors of La Crosse Virus (LACV) - induced cell death in SH-SY5Y cells (AID 1508616);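 also: top concentration of the series differs between compounds; higher means more rescue of cells from virus-induced death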
How it was run: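 SH-SY5Y, 6000 cells/well; cpd via pin tool in DMSO; LACV 0.01 MOI; 6 d 37C 5% CO2; ATPLite, 5 min RT; luminescence normalized to ±virus DMSO controls.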

[7] = system: Zika virus NS2B-NS3 protease (linked); test: 384 well plate NINDS AMC confirmatory qHTS for Zika virus inhibitors (AID 1347163); conditions: Recombinant NS2B-NS3 protease, Ac-VKTGKR-AMC fluorescence; also: potency is read from the fitted curve at half-maximal effect; nearly all actives have a fitted effect of over 50% in size
How it was run: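 Fluorescence at 355/460 nm was read after 25 minutes of cleavage of 30 microM Ac-VKTGKR-AMC at room temperature, in the dark. Before substrate addition, compounds (up to 1 mM final) sat ~15 minutes with 5, 30 or 60 nM linked protease. Signals were normalized to no-enzyme and no-inhibitor wells.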

[8] = system: Zika virus NS2B-NS3 protease (linked construct); test: 384 well plate NINDS Rhodamine confirmatory qHTS for Zika virus inhibitors (AID 1347164); conditions: rhodamine-110 peptide substrate fluorescence; also: potency is read from the fitted curve at half-maximal effect; nearly all actives have a fitted effect of over 65% in size
How it was run: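 Cleavage of Ac-LKRR-Rhodamine 110 (10 microM final) by linked protease (final 5, 30 or 60 nM) was followed as fluorescence at 485/538 nm after 25 min, room temperature, dark. Compounds preincubated ~15 min.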

[9] = Tertiary RLuc qRT-PCR qHTS assay for Zika virus inhibitors (AID 1347169); also: top concentration of the series differs between compounds; nearly all actives have a fitted effect of over 55% in size
How it was run: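 Inhibition of ZIKV-RLuc replication in Vero cells, read as Renilla luminescence 1-1.5 hrs after live-cell substrate addition, following 48-72 hrs infection at MOI 1-2 in presence of compound.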

[10] = Confirmatory qHTS for small molecule stabilizers of the endoplasmic reticulum resident proteome: Secreted ER Calcium Modulated Protein (SERCaMP) assay (AID 1508628); also: potency is read from the fitted curve at half-maximal effect; nearly all actives have a fitted effect of over 40% in size
How it was run: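 Reporter secretion upon ER calcium depletion (100 nM thapsigargin, 4 h, 37C) is measured as medium luminescence with coelenterazine, after 16 h compound pretreatment of SH-SY5Y-GLuc-SERCaMP cells; primary at three concentrations up to 38.3 uM, follow-up at 11 (up to 76.6 uM).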

[11] = Vero cells viability qHTS for Zika virus inhibitors (AID 1347167)
How it was run: (§1)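 qHTS titration; 24-48 h compound exposure, 37 degrees C/5% CO2; DMEM, 4% FBS; CellTiter Glo ATP luminescence.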

[12] = HepG2 cells viability qHTS for Zika virus inhibitors (AID 1347168)
How it was run: as §1

Sequence of Protein phosphatase 1D (Homo sapiens) (O15297 whole entry, looked up): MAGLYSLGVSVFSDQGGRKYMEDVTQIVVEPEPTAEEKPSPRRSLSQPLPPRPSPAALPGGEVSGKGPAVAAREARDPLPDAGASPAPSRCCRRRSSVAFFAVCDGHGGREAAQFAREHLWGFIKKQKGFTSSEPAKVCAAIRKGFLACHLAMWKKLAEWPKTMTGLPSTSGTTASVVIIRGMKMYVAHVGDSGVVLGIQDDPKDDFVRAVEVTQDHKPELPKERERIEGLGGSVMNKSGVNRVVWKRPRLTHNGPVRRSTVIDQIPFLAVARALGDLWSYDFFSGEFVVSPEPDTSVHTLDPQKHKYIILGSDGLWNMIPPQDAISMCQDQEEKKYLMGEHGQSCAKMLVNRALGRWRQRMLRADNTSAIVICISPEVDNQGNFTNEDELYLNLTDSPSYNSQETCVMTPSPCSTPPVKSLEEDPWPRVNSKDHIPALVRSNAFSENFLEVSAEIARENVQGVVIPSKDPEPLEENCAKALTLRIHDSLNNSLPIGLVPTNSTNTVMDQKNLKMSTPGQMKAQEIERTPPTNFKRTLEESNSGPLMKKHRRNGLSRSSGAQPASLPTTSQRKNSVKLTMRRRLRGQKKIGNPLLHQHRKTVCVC
Sequence of Calcium and integrin-binding protein 1 (Homo sapiens) (Q99828 whole entry, looked up): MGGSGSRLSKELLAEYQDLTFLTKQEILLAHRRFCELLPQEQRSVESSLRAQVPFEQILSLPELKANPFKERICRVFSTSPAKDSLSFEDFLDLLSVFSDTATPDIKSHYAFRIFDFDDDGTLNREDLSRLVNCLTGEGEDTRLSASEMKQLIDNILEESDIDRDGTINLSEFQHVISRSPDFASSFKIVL

CCC[C@@H]1C[C@@H](C(=O)N[C@@H]([C@H]2O[C@H](SC)[C@H](O)[C@@H](O)[C@H]2O)[C@H](C)Cl)N(C)C1
Potency [1]: inactive

CC[C@H]1OC(=O)[C@H](C)[C@@H](O[C@H]2C[C@@](C)(OC)[C@@H](O)[C@H](C)O2)[C@H](C)[C@@H](O[C@@H]2O[C@H](C)C[C@H](N(C)C)[C@H]2O)[C@](C)(O)C[C@@H](C)CN(C)[C@H](C)[C@@H](O)[C@]1(C)O
Potency [1]: inactive

CC(C)(C)c1ccc(CN2CCN(C(c3ccccc3)c3ccc(Cl)cc3)CC2)cc1 (stereo not given)
Potency [2]: inactive

Nc1ccc(N=Nc2ccccc2)c(N)n1
outcome [3]: inactive
outcome [4]: inactive
outcome [5]: inactive
outcome [6]: inactive

O=C(O)CCC(=O)c1ccc(-c2ccccc2)cc1
outcome [3]: inactive
outcome [4]: inactive
outcome [5]: inactive
outcome [6]: inactive
Potency [2]: inactive

COc1ccc([C@@H]2CC(=O)c3c(O)cc(O[C@@H]4O[C@H](CO[C@@H]5O[C@@H](C)[C@H](O)[C@@H](O)[C@H]5O)[C@@H](O)[C@H](O)[C@H]4O)cc3O2)cc1O
Potency [1]: inactive

Cc1cc(-c2ccc(N=Nc3ccc4c(S(=O)(=O)O)cc(S(=O)(=O)O)c(N)c4c3O)c(C)c2)ccc1N=Nc1ccc2c(S(=O)(=O)O)cc(S(=O)(=O)O)c(N)c2c1O
Potency [7]: 5.62 µM (active)
Potency [8]: 8.91 µM (active)
Potency [9]: inactive
Potency [10]: 31.6 µM (active)

C/C(=C\C(=O)OCCCCCCCCC(=O)O)C[C@@H]1OC[C@H](C[C@@H]2O[C@H]2[C@@H](C)[C@H](C)O)[C@@H](O)[C@H]1O
Potency [2]: inactive

CO[C@H]1C[C@H](O[C@@H]2/C(C)=C/C[C@@H]3C[C@@H](C[C@]4(CC[C@H](C)[C@@H](C5CCCCC5)O4)O3)OC(=O)[C@@H]3C=C(C)/C(=N/O)[C@H]4OC/C(=C\C=C\[C@@H]2C)[C@]43O)O[C@@H](C)[C@@H]1O
outcome [11]: inactive
outcome [12]: inactive
Potency [9]: inactive

CN(C)CCCSc1ccccc1NC(=O)/C=C/c1ccccc1
outcome [3]: inactive
outcome [4]: inactive
outcome [5]: inactive
outcome [6]: inactive
Potency [2]: inactive

C=C1CC[C@H](O)CC1=C/C=C1\CCC[C@]2(C)[C@@H]([C@H](C)/C=C/[C@H](C)C(C)C)CC[C@@H]12
Potency [2]: inactive

COc1ccc(C[C@H](C)NC[C@@H](O)c2ccc(O)c(NC=O)c2)cc1
Potency [2]: inactive

CNC(=O)[C@H](Cc1c[nH]c2ccccc12)NC(=O)[C@@H](CC(=O)NO)CC(C)C
Potency [1]: inactive

Cc1cc(-c2ccc(N=Nc3c(S(=O)(=O)O)cc4cc(S(=O)(=O)O)cc(N)c4c3O)c(C)c2)ccc1N=Nc1c(S(=O)(=O)O)cc2cc(S(=O)(=O)O)cc(N)c2c1O
Potency [7]: 20 µM (active)
Potency [8]: 7.94 µM (active)
Potency [9]: inactive

CO[C@H]1O[C@@H]2O[C@@]3(C)CC[C@H]4[C@H](C)CC[C@@H]([C@H]1C)[C@@]24OO3
Potency [1]: inactive

CC1(C)C(\C=C/C=C\C=C/C=C2/N(CCCCS(=O)(=O)O)c3ccc4ccccc4c3C2(C)C)=[N+](CCCCS(=O)(=O)[O-])c2ccc3ccccc3c21
Potency [7]: 39.8 µM (active)
Potency [8]: 4.47 µM (active)
